These results are taken from the supplement of paper PMC7411054.

Counter-ions that a name gives are not always drawn. Unmarked numbers belong to inactive results.

The test system of this assay is WPMY1-TP53BP1-CLTA. Nature of the assay: phenotypically active (imaging signature differs from DMSO and reproducible) at any of 0.3-9 uM (binary (1 = active, 0 = inactive)); higher = active. Conditions: treatment time: 24 h. A digest of the protocol:
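Fifteen gene-edited A549, HepG2 and WPMY1 reporter lines (BFP segmentation plus GFP and RFP/FusionRed markers) were treated at 0.3, 1, 3 or 9 µM for 24 h, four wells each, then imaged live. Live-cell features per well were normalised to DMSO control wells. Deviation required ≥3 of 4 wells beyond the 95th percentile of DMSO Euclidean distances, and reproducibility required median replicate Pearson correlation above the 95th percentile of non-replicates. Phenotypic activity needed both criteria.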
With `N[C@@H]1C[C@H]1c1ccccc1` [Tranylcypromine hydrochloride], the phenotypically active is 0.

For the molecule `C/C=C1\CN2CC[C@]34c5cc(OC)ccc5N5C(=O)C(O)OC[C@@H]([C@H]53)[C@H]1C[C@H]24` (stereo partly specified) [10-Methoxy-o-demethyltsilanine], the phenotypically active is 0.

`Fc1ccccc1C1=NCC(=S)N(CC(F)(F)F)c2ccc(Cl)cc21` [quazepam]: the phenotypically active is 0. Under `COc1c2c(cc3c1OCO3)CC[N+](C)=C2` [Cotarnine chloride] stands 0; under `N[C@H]1C[C@@H]1c1ccccc1` [tranylcypromine], 0; under `O=c1ccc2ccc3occc3c2o1` [Angelicin], 0. Under `C[C@]12COC(=O)C[C@@H]1CC[C@@H]1[C@@H]2CC[C@@]2(C)[C@H]1CC[C@]2(C)O` [oxandrolone] stands 0; under `CC(C)C[C@H](CN)CC(=O)O` [pregabalin], 0. Under `NC(=S)N/N=C/c1coc2ccccc2c1=O` stands 0.

As for `O[C@H]1[C@H](O)[C@@H](O)CN2CC[C@H](O)[C@H]12` [Castanospermine], the phenotypically active is 0.

`Cc1ccc(-c2nc3ccc(C)cn3c2CC(=O)N(C)C)cc1` [zolpidem]: the phenotypically active is 0. For `CN1C(CC(O)c2ccccc2)CCCC1CC(O)c1ccccc1` (stereo unspecified) [Lobelanidine hydrochloride], the phenotypically active is 0. Consider `CNC(=O)Oc1ccc2c(c1)[C@]1(C)CCN(C)O[C@@H]1N2C` [Geneserine], for which the phenotypically active is 0. Regarding `COc1ccc(C(=O)OC2C[C@H]3CC[C@H](C2)N3C)cc1OC` (stereo partly specified) [Convolamine hydrochloride], the phenotypically active is 0. Under `CC(C)[N+](C)(CCC(C(N)=O)(c1ccccc1)c1ccccc1)C(C)C` [isopropamide-iodide] stands 0. Under `CC(C)N(CCC(C(N)=O)(c1ccccc1)c1ccccn1)C(C)C` (stereo unspecified) [disopyramide] stands 0; under `O=C1C[C@@H]2OCC=C3C[N+]4([O-])CC[C@]56c7ccccc7N1[C@H]5[C@H]2[C@H]3C[C@@H]64` (stereo partly specified) [Genostrychnine base], 0; under `C[C@@H]1CN([C@H]2CC[C@](C#N)(c3ccc(F)cc3)CC2)CC[C@]1(C(=O)O)c1ccccc1` [levocabastine], 0. `Cc1ccc(C[N+](C)(C)C)o1` [5-Methylfurmethiodide]: the phenotypically active is 0. In the case of `COc1cc2c3cc1Oc1cc(ccc1O)C[C@@H]1c4c(cc(OC)c(O)c4Oc4cccc(c4)C[C@@H]3N(C)CC2)CC[N+]1(C)C` [Tubocurarine chloride pentahydrate (+)], the phenotypically active was 0.

As to `CCCC(C)C1(CC)C(=O)N=C(S)NC1=O` (stereo unspecified) [thiopental], the phenotypically active was 0. Turning to `C=C1[C@H]2C[C@@]3([C@@H]1O)[C@@H](C[C@@H]2O)[C@]12[C@@H]4C[C@H]3[C@H]1N(CC)C[C@]4(C)CC[C@@H]2O` [Napelline], the phenotypically active was 0. Consider `CO[C@H](C)[C@](O)(C(=O)OCC1=CCN2CC[C@H](O)[C@@H]12)C(C)C` [Heliotrine], for which the phenotypically active was 0. Turning to `C/C=C1\C[C@@H](C)[C@](O)(CO)C(=O)OCC2=CCN3CC[C@@H](OC1=O)[C@@H]23` [Retrorsine], the phenotypically active was 0. In the case of `CN(C)NC(=O)CCC(=O)O` [Daminozide], the phenotypically active is 0.

Regarding `CN1[C@@H]2CC(=O)C[C@H]1[C@H](O)C2` [6-Hydroxytropinone], the phenotypically active is 0. Regarding `COc1ccc2c3c1O[C@H]1C(=O)CC[C@H]4[C@@H](C2)N(C)CC[C@]314` [hydrocodone], the phenotypically active was 0. With `CCN(C(C)=O)c1cccc(-c2ccnc3c(C#N)cnn23)c1` [zaleplon], the phenotypically active was 0.

For `C[N+]1([O-])[C@@H]2C[C@@H](OC(=O)[C@H](CO)c3ccccc3)C[C@H]1[C@@H]1O[C@@H]12` (stereo partly specified) [Genoscopolamine HBr], the phenotypically active was 0. On to `NCC1(CC(=O)O)CCCCC1` [gabapentin], for which the phenotypically active was 0. As for `CN1CCc2cc3c(cc2[C@H]1[C@@H]1OC(=O)c2c1ccc1c2OCO1)OCO3` [bicuculine], the phenotypically active was 0.

With `c1cncc(C2CC3CCN2CC3)c1` (stereo unspecified) [RJR 2429 dihydrochloride], the phenotypically active was 0.

As to `CC1=CC(=O)C2=C(C)C[C@H](O)[C@@H]3[C@H](OC(=O)[C@H]3C)[C@@H]12` [Austricine hydrate], the phenotypically active is 0.

For `C=C(C)[C@H]1CN[C@H](C(=O)O)[C@H]1CC(=O)O` [Kainic acid], the phenotypically active is 0. Consider `C[C@H]1CCC2(NC1)O[C@H]1C[C@H]3[C@@H]4CC[C@H]5C[C@@H](O[C@@H]6O[C@H](CO)[C@H](O[C@@H]7O[C@H](CO)[C@@H](O)[C@H](O[C@@H]8OC[C@@H](O)[C@H](O)[C@H]8O)[C@H]7O[C@@H]7O[C@H](CO)[C@@H](O)[C@H](O)[C@H]7O)[C@H](O)[C@H]6O)CC[C@]5(C)[C@H]4CC[C@]3(C)[C@H]1[C@@H]2C` (stereo partly specified) [Tomatine], for which the phenotypically active is 0. Consider `CN1[C@@H]2C[C@@H](OC(=O)[C@H](CO)c3ccccc3)C[C@H]1[C@@H]1O[C@@H]12` [Scopolamine hydrobromide], for which the phenotypically active was 0.
